# From PubChem BioAssay AID652017 (The Scripps Research Institute Molecular Screening Center, 2013)
# About 3,800 (1%) of roughly 370,000 compounds were called active. Many of the other results were omitted from the sample, so actives are more common in it than they were. Values without a mark were called inactive. No stated cut-off is given here; in the data, active means activation above about 7.8%; inactive means the rest.
# Test: SMARCA2 (BRM) function activators, primary screen, cell-based, luminescence, high throughput (AID 652017);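 further: 0% = vehicle wells and 100% = reference activator wells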
# Details: MG213 cells, MMTV-luciferase reporter, dexamethasone, overnight; at 9.1 µM; active compounds read high
row,Compound,activation
1,COCC(=O)Nc1c(I)c(C(=O)NCC(O)CO)c(I)c(C(=O)N(C)CC(O)CO)c1I (stereo not drawn),-1.43%
2,O=C(NC1CCCCN(Cc2ccc(Cl)cc2)C1=O)c1ccc(Br)cc1 (stereo not drawn),-1.79%
3,COC(=O)c1ccc(/C=C/c2c(-c3ccc(OC)cc3)sc3ccccc23)cc1,3.05%
4,Cc1ccc(C)c(NC(=O)CCS(=O)(=O)c2ccccc2)c1,0.55%
5,Cc1cc(NC(=O)CSCc2nc(-c3cccc(Cl)c3)oc2C)no1,-4.35%
6,COc1cccc(NC(=O)CSc2nnc(-c3cccnc3)o2)c1,-0.51%
7,O=C(N[C@H]1CC[C@H](CC(=O)N2CCCCC2)O[C@@H]1CO)c1cccc(F)c1,8.81% (active)
8,CC1CCN(CC(=O)c2c[nH]c3ccccc23)CC1,4.35%
9,COc1ccc(N2CCN(CCNS(=O)(=O)c3ccc(Cl)s3)CC2)cc1,0.84%
10,CCOC(=O)[C@]12CCCCC/C=C\1N(Cc1ccc(OC)cc1)C(=O)[C@H]2CC(=O)NCCCN1CCCC1=O,-2.38%
11,COC(=O)c1ccc(NCc2cc(O)ccc2O)cc1,8.39% (active)
12,COc1nc(N=C(N)N)nc2c(C)cccc12,5.28%
13,CC1=NNC(=O)C1CC(=O)N/N=C/c1ccncc1 (stereo not drawn),-3.81%
14,CN(C)CC(=O)N[C@@H]1C[C@@H]2O[C@H](CO)CC[C@@H]2O[C@@H]1CCc1ccc(C#Cc2ccccc2)cc1,0.56%
15,COc1ccc(NC(=O)c2sccc2SCC#N)cc1,8.69% (active)
16,C=CCC(NCCCO)c1cccc(OC)c1OC (stereo not drawn),2.11%
17,COc1ccccc1-c1sc2ccccc2c1-c1ccc(Br)nc1,-0.09%
18,Cn1sc(=O)c2cc(S(=O)(=O)NC3CC3)ccc21,8.34% (active)
19,COC(=O)[C@]12CCCCC=C1N(Cc1ccco1)C(=O)[C@H](CC(=O)NCC1CCCCC1)C2,-5.18%
20,COC(=O)C1C(=O)c2c([nH]c(C(=O)OCCSC)c2C)CC1C (stereo not drawn),15.2% (active)

row,Compound,activation
1,COc1ccc2ccccc2c1CNc1nnnn1C,-2.94%
2,COc1ccc(S(=O)(=O)NC(C)C(=O)NCc2ccncc2)cc1Cl (stereo not drawn),-1.23%
3,C=CCOC/C=C/C#CCN(CC=C)Cc1ccc(OC)cc1OC,7.87% (active)
4,CC(C)CC(=O)Nc1nnc(S(=O)(=O)N(C)c2ccc(Cl)cc2)s1,1.27%
5,O=C(OC12CC3CC(CC(C3)C1)C2)c1ccc(NCc2cc(O)ccc2O)cc1,-10.6%
6,COc1cccc(NS(=O)(=O)c2ccc(-c3coc(C)n3)cc2)c1,-3.45%
7,O=C(CN1CCC(NC(=O)NCc2ccccc2)CC1)Nc1ccc2c(c1)OCCO2,0.31%
8,Cc1ccsc1C(=O)N/N=C/c1ccc([N+](=O)[O-])cc1,11.6% (active)
9,Cc1cc(Br)cn2c(Cc3ccccc3C(F)(F)F)c(-c3ccc(Cl)cc3)nc12,3.06%
10,CC1C(=O)Nc2ccccc2N1C(=O)c1c(F)cccc1F (stereo not drawn),0.63%
11,CCCCn1nnnc1C(c1ccccc1)N1CCN(c2ccccc2OC)CC1 (stereo not drawn),-1.13%
12,COC(=O)C12C=C3CC(c4ccccc4)=C3C(=O)N1Cc1[nH]c3ccccc3c1C2 (stereo not drawn),-3.71%
13,Cc1cc(Br)ccc1NC(=O)CCCOc1cc(=O)n(C)c2ccccc12,-2.55%
14,O=C(Nc1ccc2nccnc2c1)c1ccco1,9.43% (active)
15,CC(C)Oc1ccc(C(=O)NCC(=O)Nc2ccc3c(c2)CCC3)cc1,5.66%
16,CC(c1c[nH]c2ccccc12)c1c(-c2ccccc2)n(C)c2ccccc12 (stereo not drawn),-5.18%
17,Cn1c(SCC(=O)c2cccs2)nnc1-c1ccco1,2.45%
18,CCc1ccc(NC(=O)N2CCc3ccccc3C2)cc1,7.91% (active)
19,C#CCN([C@H](C(=O)OC)C(C)CC)S(=O)(=O)c1ccccc1Br (stereo partly drawn),-1.68%
20,O=C(CNS(=O)(=O)c1ccccc1F)N1CCN(c2ccccn2)CC1,-3.89%

row,Compound,activation
1,O=C(NCC1COc2ccccc2O1)c1ccc(NC(=O)c2cc(F)ccc2F)cc1 (stereo not drawn),-5.67%
2,O=C(NCc1ccncc1)C(=O)NCc1ccco1,-0.15%
3,C=CCN1C(=O)[C@H](CC(=O)N2CCN(C(=O)OCC)CC2)[C@@]2(C(=O)OCC)CCCC=C12,-0.21%
4,O=C(Nc1ccc(Br)cc1)OCCN1C(=O)CCC12CCC(c1ccccc1)CC2 (stereo not drawn),-0.9%
5,Nc1nc(SCCOc2ccccc2)n[nH]1,-0.38%
6,O=C(NC1=NCCS1)c1ccc(Cl)s1,3.86%
7,Nc1ccc(N=Nc2ccccc2Cl)c(N)n1,7.92% (active)
8,S=C(NCCCc1cnc[nH]1)NCCCN(Cc1ccc(Cl)c(Cl)c1)c1ccc(Br)cn1,-3.8%
9,CC(C)n1c(NCc2c[nH]c3ccccc23)nc2ccccc21,-2.21%
10,O=S1(=O)c2ccc(Br)cc2OC[C@@H](Cc2ccccc2)N1Cc1cn(Cc2ccco2)nn1,-0.61%
11,CCOc1ccc(C(=O)Nc2nccs2)cc1[N+](=O)[O-],5.63%
12,C=CCN1[C@@H](Cc2ccccc2)COc2cccc(N3CCSCC3)c2S1(=O)=O,-1.33%
13,COc1ccc(OC)c2c(N)c(C#N)c(C(F)(F)C(F)(F)F)nc12,1.9%
14,C=CCn1c(=O)c2ccccc2n2c(SCC(=O)N3CCCc4ccccc43)nnc12,1.43%
15,CC(=O)Nc1ccc(S(=O)(=O)N2CCN(c3ccc([N+](=O)[O-])c(NCCN4CCOCC4)c3)CC2)cc1,-2.48%
16,O=C(COC(=O)c1cccnc1Cl)NC12CC3CC(CC(C3)C1)C2,-0.27%
17,O=C(Nc1ccc2c(c1)CCC2)c1ccc(Br)s1,9.61% (active)
18,COc1c(O)cc2oc(-c3ccc(O)c(O)c3)cc(=O)c2c1O,8.25% (active)
